Screens: PubChem BioAssay, Buhrlage Lab, Dana-Farber Cancer Institute and Novartis Institutes for BioMedical Research (Cambridge, Mass)
UCHL1 block = inhibitors of human UCHL1 deubiquitinase. Ubiquitin carboxyl-terminal hydrolase isozyme L1 (Homo sapiens), P09936. purified UCHL1, Ub-rhodamine cleavage fluorescence. inhibition, % at 20 µM. hit rate 0.2% among 47,000. AID 1645859, 2021
USP7 inh = inhibitors of human USP7 deubiquitinase | inhibition, % at 20 µM | Ubiquitin carboxyl-terminal hydrolase 7 (Homo sapiens), Q93009 | hit rate 0.3% among 47,000 | purified USP7, Ub-rhodamine cleavage fluorescence
USP10 inh = inhibitors of human USP10 deubiquitinase; Ubiquitin carboxyl-terminal hydrolase 10 (Homo sapiens), Q14694; purified USP10, Ub-rhodamine fluorescence, 60 min; inhibition, % at 20 µM; hit rate 1.1% among 47,000; AID 1645856, 2021
OTUD3 block = inhibitors of human OTUD3 deubiquitinase; OTU domain-containing protein 3 (Homo sapiens), Q5T2D3; inhibition, % at 25 µM; hit rate 0.7% among 47,000; purified OTUD3, Ub-rhodamine fluorescence, 2 h
* marks the source's active call; other numbers are inactive results. An excerpt weighted towards active compounds, which were near 1.5% of everything screened. Cut-off read from the data, not from the text of the source: active = inhibition above about 30%; inactive = the rest.

SMILES	UCHL1 block	USP7 inh	USP10 inh	OTUD3 block
CC1=C(O)C(=O)C=C2C1=CC=C1[C@@]2(C)CC[C@@]2(C)[C@@H]3C[C@](C)(C(=O)O)CC[C@]3(C)CC[C@]12C	12.1	34.8*	80.7*	25.7
CC(C)=CCOC(C)(C)[C@H]1OC2CC[C@@]3(C)C(CCC4Cc5c([nH]c6ccccc56)[C@@]43C)C23OC3[C@@H]1O (stereo partly drawn)	7.1	39.3*	75.8*	60.9*
Cc1c(C(=O)N2CCC3(CC2)OCCO3)sc2nc3n(c(=O)c12)CCCCC3	-0.6	-1.8	1.1	-0.3
Cc1c(CC(=O)N2CCN(CC(=O)N3CCCCCC3)CC2)c(=O)oc2cc(O)ccc12	-0.1	3.7	-12.4	7.0
CC(C)C12CN3CC(C(C)C)(CN(C1)C3c1ccccn1)C2O (stereo not drawn)	2.2	7.1	2.2	0.0
CC(C)=CCCC1(C)C=Cc2c(O)c3c(c(CC=C(C)C)c2O1)OC12C(=CC4CC1C(C)(C)OC2(C/C=C(/C)C(=O)O)C4=O)C3=O (stereo not drawn)	15.4	66.9*	81.5*	69.4*
O=C1c2c(O)c(Cl)cc3c2[C@@]2(Oc4cc(Cl)c(O)c5c4[C@]3(O2)[C@@H]2O[C@@H]2C5=O)[C@@H]2O[C@H]12	92.1*	92.9*	69.2*	83.5*
O=C1CSC(c2cccc([N+](=O)[O-])c2)c2c(n(C3CCCCC3)[nH]c2=O)N1 (stereo not drawn)	-0.5	7.4	4.3	-0.9
